High-throughput results deposited in PubChem by several laboratories.
CF NFkB block – cystic fibrosis NF-kB activation inhibition; KKLEB NF-kB-GFP reporter, PAF-induced, GFP fluorescence overnight; inhibition, % at 5 µM; hit rate 0.86% among 360,000;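 active means at least 50% inhibition at 5 µM, scaled per plate between neutral and stimulator controls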;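 further: PAF is a Pseudomonas aeruginosa culture filtrate used as stimulus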
PAX8 inh HTS – PAX8 transcriptional activity inhibition. hit rate 1.2% among 360,000. RMG-I TPO-luciferase reporter, SteadyGlo, 24 h. inhibition, % at 12.6 µM. AID 652154;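 active means mean replicate inhibition at least 60% with every replicate also reaching 60%; inconclusive means only one of the two criteria is met; inactive means mean below 60% and not all replicates reaching 60%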;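 further: luciferase light reporting Pax8 driven TPO promoter activity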
HIF-2a block – blocks HIF-2a reporter activity; 786-0 RCC cells HIF-2a reporter, luciferase luminescence, overnight; inhibition, % at 18.8 µM; AID 624352; hit rate 0.72% among 360,000;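 active means inhibition of the luminescence signal of 40% or more relative to plate controls, in a single-dose primary screen at 18.75 µM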
KKLEB tox – counter-screen for CF NF-kB inhibitors: cytotoxicity; hit rate 0.36% among 360,000; activity change (cytotoxicity), % at 5 µM; KKLEB CF airway cells viability, ATPlite luminescence, overnight; stronger effect = lower value; cells stimulated with P. aeruginosa culture filtrate;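 active means corrected activity change at or below -50% at 5 µM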
EWS-Fli inh – inhibitors of EWS/Fli oncoprotein transcriptional activity; inhibition, % at 12.6 µM; hit rate 0.67% among 350,000; A673 NR0B1-luciferase reporter, viability-normalised;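 active means mean inhibition of at least 50% after viability correction, with every replicate also passing that limit; inconclusive means mean reaches 50% but only one of two replicates passes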;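 further: firefly luciferase signal divided by Alamar Blue viability fluorescence both relative to DMSO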
Large screens that a line does not name were inactive; ! = a repeat was not active. In the library only some 2.1% were active in any assay of this set; here they are far more common.

C[C@H](NC(=O)C[C@@H]1CC[C@H](NC(=O)C2CC2)[C@H](CO)O1)c1ccccc1	none (no result: CF NFkB block, HIF-2a block, KKLEB tox)
Cc1cccc(NC(=O)CCc2ccc(N3C(N)=NC(N)=NC3(C)C)cc2)c1	PAX8 inh HTS 65.5, EWS-Fli inh inconclusive
Cc1noc(C)c1S(=O)(=O)Nc1ccc2c(c1)CC(=O)N([C@@H](C)CO)C[C@@H](C)[C@H](CN(C)Cc1ccc3c(c1)OCO3)O2	none (no result: CF NFkB block, PAX8 inh HTS, HIF-2a block, KKLEB tox)
Oc1c(CN2CCN(c3ccccc3)CC2)cc(Br)c2cccnc12	PAX8 inh HTS 85
CN1CCN(c2ccc(NC(=S)NC(=O)c3cccc4c(Br)cccc34)cc2)CC1	none
C/C(=N\NC(=O)c1c(Cl)c(C)nn1C)c1ccc(NC(=O)C2CCC2)cc1	none
CC(=O)N(Cc1ccc(F)cc1)C1=C(NCc2ccccc2)C(=O)c2ccccc2C1=O	CF NFkB block 92, HIF-2a block 68, KKLEB tox -53 (no result: PAX8 inh HTS, EWS-Fli inh)
C[C@H]1C[C@H]2[C@@H]3CCC4=CC(=O)C=C[C@]4(C)[C@@]3(Cl)[C@@H](O)C[C@]2(C)[C@@]1(O)C(=O)CO	CF NFkB block 64
C[C@H]1CN([C@@H](C)CO)C(=O)c2c(c3ccccc3n2C)-c2ccccc2CO[C@H]1CN(C)S(=O)(=O)c1ccc(C(F)(F)F)cc1	PAX8 inh HTS 84.7 (no result: CF NFkB block, HIF-2a block, KKLEB tox)
COc1ccc(S(=O)(=O)Nc2ccccc2OC)cc1NC(=O)c1cc2ccccc2oc1=O	CF NFkB block 58, KKLEB tox -55 (no result: EWS-Fli inh)
C[C@@H]1CN([C@@H](C)CO)C(=O)c2ccccc2-c2ccccc2CO[C@@H]1CN(C)Cc1ccccc1C(F)(F)F	none (no result: CF NFkB block, HIF-2a block, KKLEB tox)
COc1cc(C2C(C#N)=C(N)Oc3cc4c(cc32)OCO4)cc(OC)c1OC (stereo unspecified)	PAX8 inh HTS 96, EWS-Fli inh 62
Cc1ccc(S(=O)(=O)N2C[C@@H]3N[C@H](C2)C3c2ccc(-c3ccncc3)cc2)cc1 (stereo partly specified)	none (no result: CF NFkB block, HIF-2a block, KKLEB tox)
Cc1noc(C)c1S(=O)(=O)Nc1ccc2c(c1)C(=O)N([C@H](C)CO)C[C@H](C)[C@H](CN(C)Cc1ccc(C(F)(F)F)cc1)OCCCC[C@@H](C)O2	none (no result: CF NFkB block, HIF-2a block, KKLEB tox, EWS-Fli inh)
COc1ccc(/C=C2\SC(=S)N(CCC(=O)Nc3ccc(C(=O)O)cc3)C2=O)cc1	none
C[C@@H]1CCCCO[C@@H](CN(C)C(=O)c2ccccc2)[C@H](C)CN([C@H](C)CO)C(=O)c2cc(NC(=O)Nc3ccc(C(F)(F)F)cc3)ccc2O1	PAX8 inh HTS 102 (no result: CF NFkB block, HIF-2a block, KKLEB tox)
COc1ccc2c3c([nH]c2c1)[C@@H](CO)N(C(=O)c1cccc(F)c1)CC31CN(C(=O)c2cccc(F)c2)C1	none (no result: CF NFkB block, HIF-2a block, KKLEB tox)
COc1ccc(/C=N/NC(=S)Nc2cccc(C(=O)O)c2)cc1OC	none
Cc1noc(C)c1S(=O)(=O)Nc1ccc2c(c1)C(=O)N([C@@H](C)CO)C[C@H](C)[C@@H](CN(C)Cc1ccc(C(F)(F)F)cc1)OCCCC[C@H](C)O2	PAX8 inh HTS 71!
CCCCCCCCCCOC(=O)Cn1c(COc2ccc(OC)cc2)[n+](C)c2ccccc21	none (no result: PAX8 inh HTS, EWS-Fli inh)
Cc1noc(C)c1S(=O)(=O)Nc1ccc2c(c1)C(=O)N([C@@H](C)CO)C[C@H](C)[C@H](CN(C)C(=O)Nc1ccc(F)cc1)OCCCC[C@H](C)O2	none (no result: CF NFkB block, HIF-2a block, KKLEB tox)
CC(=O)c1sc(NC(=O)C2(F)C(F)(F)C(F)(F)C(F)(F)C(F)(F)C2(F)F)nc1C	CF NFkB block 65, KKLEB tox -52 (no result: PAX8 inh HTS)
CN1C2CCC1/C(=C\c1ccccc1)C(=O)/C2=C\c1ccccc1	HIF-2a block 89 (no result: PAX8 inh HTS, EWS-Fli inh)
CC(C)[C@@H]1CC[C@@H](C)C[C@H]1OC(=O)C[n+]1cc(-c2ccc(Cl)cc2)n2c1CCCCC2	PAX8 inh HTS 113
C[C@H]1C[C@H]2[C@@H]3CCC4=CC(=O)C=C[C@]4(C)[C@@]3(F)[C@@H](O)C[C@]2(C)[C@@]1(O)C(=O)CO	CF NFkB block 68
COc1ccc2c3c(n(C)c2c1)[C@H](CO)N(Cc1ccccc1F)CC31CN(C(=O)C2CCCC2)C1	none (no result: CF NFkB block, HIF-2a block, KKLEB tox)
COc1ccc2c3c([nH]c2c1)[C@H](CO)N(Cc1ccncc1)CC31CCN(Cc2ccc(-c3ccccn3)cc2)CC1	none (no result: CF NFkB block, PAX8 inh HTS, HIF-2a block, KKLEB tox)
CCC1C/C(=C\c2cccnc2)C(=O)/C(=C/c2cccnc2)C1 (stereo unspecified)	CF NFkB block 93, PAX8 inh HTS 89, HIF-2a block 92, KKLEB tox -66, EWS-Fli inh 54
CN1CCN(c2ccc(NC(=S)NC(=O)c3cccc4ccccc34)cc2)CC1	EWS-Fli inh 65
COc1ccc(COc2cc(-c3cccc(OC)c3)nc3ccc(NC(=O)c4ccc(C)cc4)cc23)cc1	PAX8 inh HTS 80
C(C#CCCCCCCCCC[n+]1ccccc1)#CCCCCCCCCC[n+]1ccccc1	CF NFkB block 53 (no result: PAX8 inh HTS, EWS-Fli inh)
O=c1[nH]c(=O)n(Cc2ccc(Oc3ccccc3)cc2)cc1Br	none
CO[C@H]1CN(C)C(=O)c2cc(NC(=O)C3CCOCC3)ccc2OC[C@@H](C)N(C(=O)c2ccccc2)C[C@H]1C	none (no result: CF NFkB block, PAX8 inh HTS, HIF-2a block, KKLEB tox)
O=C(C[C@H]1C[C@H]2c3cc(NC(=O)Nc4ccc(C(F)(F)F)cc4)ccc3O[C@H]2[C@H](CO)O1)NC1CCCCC1	none (no result: CF NFkB block, HIF-2a block, KKLEB tox)
CN(C)c1ccc2cc(S(=O)(=O)O)cc(O)c2c1	none
COc1ccc(CNCCC(c2ccc(OC(C)C)cc2)c2ccccc2OC)cc1 (stereo unspecified)	PAX8 inh HTS 68
C[C@@H]1CN([C@H](C)CO)C(=O)c2c(c3ccccc3n2C)-c2ccccc2CO[C@@H]1CN(C)C(=O)CCC(F)(F)F	none (no result: CF NFkB block, HIF-2a block, KKLEB tox)
C[C@H]1CN([C@@H](C)CO)C(=O)c2c(c3ccccc3n2C)-c2ccccc2CO[C@@H]1CN(C)S(=O)(=O)c1ccc(F)cc1	none (no result: CF NFkB block, PAX8 inh HTS, HIF-2a block, KKLEB tox)
Cc1ccc(-n2c(Cl)c(Cl)nc(Cl)c2=O)cc1	CF NFkB block 88, HIF-2a block 94, KKLEB tox -94 (no result: PAX8 inh HTS, EWS-Fli inh)
COc1cccc(CNC(=O)C[C@@H]2C=C[C@@H](NC(=O)C3CCOCC3)[C@@H](CO)O2)c1	none (no result: CF NFkB block, HIF-2a block, KKLEB tox)
N#C[C@@H]1[C@H](c2ccc(C#CC3CCCCC3)cc2)[C@H](CO)N1S(=O)(=O)c1ccccc1	PAX8 inh HTS 84 (no result: CF NFkB block, HIF-2a block, KKLEB tox)
C/C(=N\Nc1ccc(Cl)c(C(=O)O)c1)c1ccccn1	none
O=C(Nc1nccs1)[C@H]1[C@H](CO)[C@H]2Cn3c(ccc(-c4ccccc4)c3=O)[C@H]2N1CC1CCCC1	none (no result: CF NFkB block, HIF-2a block, KKLEB tox)
CN1CCN(C(=O)CCN2C(=O)/C(=C\c3ccccc3F)SC2=S)CC1	CF NFkB block 54.9 (no result: EWS-Fli inh)
CCNC(=S)N1CCN(c2nc(-c3ccc(F)cc3)cs2)CC1	none
CCCN1[C@@H]2c3ccc(/C=C/c4ccccc4)c(=O)n3C[C@@H]2[C@@H](CO)[C@@H]1C(=O)N1CCOCC1	PAX8 inh HTS 69 (no result: CF NFkB block, HIF-2a block, KKLEB tox)
COc1cc(C2C3=C(COC3=O)Oc3cc4c(cc32)OCO4)cc(OC)c1OC (stereo unspecified)	PAX8 inh HTS 69
C[C@@H]1CCCCO[C@@H](CN(C)C(=O)c2ccccc2)[C@@H](C)CN([C@@H](C)CO)C(=O)c2cc(NC(=O)Nc3ccc(C(F)(F)F)cc3)ccc2O1	PAX8 inh HTS 86 (no result: CF NFkB block, HIF-2a block, KKLEB tox)
O=C(Nc1ccc(F)cc1)N1C[C@@H]2N[C@H](C1)C2c1ccc(/C=C/c2ccccc2)cc1 (stereo partly specified)	PAX8 inh HTS 105! (no result: CF NFkB block, HIF-2a block, KKLEB tox)
Cc1ccccc1-c1ccc(C2[C@@H]3CN(C(=O)Nc4cccc(F)c4)C[C@H]2N3)cc1 (stereo partly specified)	PAX8 inh HTS 85! (no result: CF NFkB block, HIF-2a block, KKLEB tox)
COc1ccc(C(=O)N/N=C/c2ccc(OC(=O)c3cccs3)cc2)cc1	PAX8 inh HTS 101
COc1ccc(-c2cc(=O)c3c(O)cc(O)cc3o2)cc1	CF NFkB block 67.5
COCC(=O)N1CCC2(CC1)CN(C(=O)NC1CCCC1)[C@@H](CO)c1c2c2ccc(OC)cc2n1C	PAX8 inh HTS 68 (no result: CF NFkB block, HIF-2a block, KKLEB tox)
